Assay outcomes (PubChem)
CYP2C9 act: CYP2C9 (human) activation; AID 1024; 96,000 compounds, 1.4% hits; recombinant CYP2C9, luciferin-H conversion, luminescence; hits give high values; factor 1 = untreated enzyme, 0 = blocked; activation factor at 5 µM; P11712;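 active = activation factor of 2 or more for CYP2C9 at a 5 µM dose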
Cav3 T inh: human Cav3.2 channel inhibition, primary screen | AID 449739 | 100,000 compounds, 4% hits | Cav3.2-expressing cells, Fluo-4 calcium fluorescence FDSS; hits give low values | B-score at 10 µM;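 active = single-dose well whose peak fluorescence ratio is a statistical outlier from its plate by either plate-standardised score or position-corrected B-score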
CYP2C19 activ: cytochrome P450 2C19 (human) activation. 96,000 tested, under 10 active. activation factor at 5 µM. recombinant CYP2C19, luciferin-H EGE luminescence; hits give high values; 0 = fully inhibited enzyme, 1 = untreated enzyme. AID 1025. P33261;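 active = activation factor of at least 2 at 5 µM in the primary screen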
Target sequence (P33261 whole entry, looked up): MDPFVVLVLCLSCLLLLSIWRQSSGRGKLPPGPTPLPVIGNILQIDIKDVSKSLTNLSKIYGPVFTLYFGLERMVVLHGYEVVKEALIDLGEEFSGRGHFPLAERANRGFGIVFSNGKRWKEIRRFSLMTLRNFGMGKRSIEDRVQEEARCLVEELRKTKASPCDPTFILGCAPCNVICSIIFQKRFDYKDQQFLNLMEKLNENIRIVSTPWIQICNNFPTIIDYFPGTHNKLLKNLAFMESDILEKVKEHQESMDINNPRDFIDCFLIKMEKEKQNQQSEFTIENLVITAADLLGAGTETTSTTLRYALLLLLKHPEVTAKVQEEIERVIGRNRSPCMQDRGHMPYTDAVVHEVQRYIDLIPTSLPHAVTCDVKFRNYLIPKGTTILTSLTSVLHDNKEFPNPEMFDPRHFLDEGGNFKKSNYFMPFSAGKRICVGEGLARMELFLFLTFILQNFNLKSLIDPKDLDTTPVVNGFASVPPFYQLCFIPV
CYP2C9 inhib: inhibitors of human CYP2C9; P11712; CYP2C9 Supersomes, luciferin-H conversion, luminescence; inhibition, % at 5 µM; 96,000 compounds, 20% hits;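 active = blocking of liver enzyme CYP2C9 beyond about 50% at 5 µM, limit read from the data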
CYP2C19 inhib: inhibitors of human CYP2C19; P33261; CYP2C19 Supersomes, luciferin-H EGE luminescence, 30 min; inhibition, % at 5 µM; 96,000 compounds, 21% hits;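 active = CYP2C19 inhibition above a set limit at 5 µM in the primary screen, cut at about 50% in these data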
Of the large screens only hits and unclear results are named; the others gave an inactive call. The list is not random: actives were taken first. Their share in the collection is about 27%.

CCC1=C(OC(=O)N(CC)CC)N2C(=O)OC(=NCC3CC3)[C@]2(Cc2ccccc2)[C@H]2C1=CC[C@H]1C(=O)NC(=O)[C@H]12	none (no result: CYP2C9 act, CYP2C19 activ, CYP2C9 inhib, CYP2C19 inhib)
O=C(c1cccc(Cl)c1)N1CCC(=O)N(C(CO)Cc2ccccc2)CC1 (configuration not stated)	none (no result: CYP2C9 act, CYP2C19 activ, CYP2C9 inhib, CYP2C19 inhib)
Cn1c(C(=O)OCC(=O)NCC2CCCO2)cc2sccc21 (configuration not stated)	none (no result: CYP2C9 act, CYP2C19 activ, CYP2C9 inhib, CYP2C19 inhib)
Cc1cccc(N2CCN(CC(=O)Nc3nccs3)CC2)c1C	Cav3 T inh -6.3, CYP2C9 inhib 62, CYP2C19 inhib 82
O=C(Nc1ccc(S(=O)(=O)N2CCOCC2)cc1)c1ccc(CN2CCc3ccccc3C2)cc1	CYP2C9 inhib 55
C=CCn1c(C(C)NC(=O)c2ccccc2)n[nH]c1=S (configuration not stated)	CYP2C19 inhib 62
ONC(=Nc1ccccc1)C(=Nc1ccccc1)NO	none
CC1(C)C2CC[C@]3(C)C(CC=C4[C@@H]5C[C@](C)(CO)CC[C@]5(C(=O)O)CC[C@]43C)[C@@]2(C)CC[C@@H]1O (some centres not stated)	none (no result: CYP2C9 act, CYP2C19 activ, CYP2C9 inhib, CYP2C19 inhib)
Cc1ccc(C)c(NC(=O)CSc2nnc(-c3ccncc3)n2N)c1	CYP2C9 inhib 92, CYP2C19 inhib 60
O=C(CCCCn1c(=O)[nH]c2ccccc2c1=O)N1CCN(c2cccc(C(F)(F)F)c2)CC1	Cav3 T inh -9.4, CYP2C19 inhib 62
CC(=O)C1=C(C)N(Cc2ccccc2)C(=O)N[C@H]1c1ccco1	none (no result: CYP2C9 act, CYP2C19 activ, CYP2C9 inhib, CYP2C19 inhib)
CCOc1ccccc1C1C(C#N)=C(N)Oc2cc(N)ccc21 (configuration not stated)	CYP2C9 inhib 70, CYP2C19 inhib 76
CN(C)c1nc(SCc2ccccc2Cl)nc2c1CCCC2	CYP2C19 inhib 80
CCOC(=O)c1cc2cc(OC)ccc2nc1C	none (no result: CYP2C9 act, CYP2C19 activ, CYP2C9 inhib, CYP2C19 inhib)
COc1ccc(OC)c(C2CC(=O)N3CN(c4cccc(Cl)c4C)CSC3=C2C#N)c1 (configuration not stated)	CYP2C9 inhib 96.8
CN(C)CCCOc1ccc(C(C)(C)c2ccccc2)cc1	none
COc1cccc(C(=O)CN(C(=O)c2ccc(Cl)c(Cl)c2)N2C(=O)C3CCCCC3C2=O)c1 (configuration not stated)	none
CCOC(=O)N1CCC(N2C(=O)c3ccccc3C2Nc2ccc(Cl)cn2)CC1 (configuration not stated)	CYP2C9 inhib 57.6, CYP2C19 inhib 58.5
CCOC(=O)C1=C(CSc2nc3c(cc2C#N)CN(C)CC3)OC(N)=C(C#N)C1c1ccc(F)cc1 (configuration not stated)	CYP2C9 inhib 85.8, CYP2C19 inhib 91.8 (no result: Cav3 T inh)
COC(=O)c1cc(NC(=O)CCc2c(C)nc3ncnn3c2C)cc(C(=O)OC)c1	none
Cc1nn2cc(-c3ccc(-c4ccccc4)cc3)nc2s1	none
O=S(=O)(c1ccccc1C(F)(F)F)N1CCC(n2cnc3ccccc32)CC1	CYP2C9 inhib 70.6, CYP2C19 inhib 88.1
CCOC(=O)N1CCN(C(=O)CSCC(=O)Nc2nc(-c3ccc4c(c3)OCO4)cs2)CC1	CYP2C9 inhib 73 (no result: Cav3 T inh)
Cc1nc(CS(=O)(=O)c2ccccc2)cc(Sc2ccc(Cl)cc2Cl)n1	Cav3 T inh -5.7, CYP2C9 inhib 50
CC(C)n1c(NCc2ccc(N(C)C)cc2)nc2ccccc21	none (no result: CYP2C9 act, CYP2C19 activ, CYP2C9 inhib, CYP2C19 inhib)
COC(=O)c1nc2n(n1)C(c1ccc(OC)c(OC)c1OC)C1=C(CCCC1=O)N2 (configuration not stated)	none
CCOC(=O)Cc1cnc(NC(=O)NC(C(=O)OCC)(c2ccccc2)C(F)(F)F)s1 (configuration not stated)	CYP2C19 inhib 53.0
COc1ccc(/C=C2/SC(=O)N(NS(=O)(=O)c3ccccc3)C2=S)cc1OC	CYP2C9 inhib 70
CC(=O)Nc1ccccc1C(=O)N1CC2(C)CC1CC(C)(C)C2 (configuration not stated)	none
Cc1nonc1NC(=O)CSc1nnc(-c2ccoc2C)n1CC(C)C	CYP2C19 inhib 76
C(=C\c1cccc2ccccc12)/c1nnc(-c2cccs2)o1	none
CCOC(=O)Cc1csc(NC(=O)c2ccc(Cl)nc2)n1	none
CCC(NC(=O)N(Cc1ccccc1)Cc1ccc2c(c1)OCO2)(C(F)(F)F)C(F)(F)F	CYP2C9 inhib 94, CYP2C19 inhib 100
Cc1cc(C)nc(NC(=O)c2ccc(C)c([N+](=O)[O-])c2)n1	none
CCCCNC(=O)c1cc(-c2ccc(OC)cc2)on1	none
Cc1cc(C)n2nc(SCC#N)nc2n1	none (no result: CYP2C9 act, CYP2C19 activ, CYP2C9 inhib, CYP2C19 inhib)
Clc1cccc(Cl)c1-c1nnc2ccc(N3CCOCC3)nn12	CYP2C9 inhib 68, CYP2C19 inhib 52
O=C1c2ccccc2CC1Sc1nnc(-c2ccncc2)o1 (configuration not stated)	CYP2C9 inhib 87.2, CYP2C19 inhib 95.8
CS(=O)(=O)N(CC(=O)NCCSCc1c(F)cccc1Cl)c1ccc2c(c1)OCO2	Cav3 T inh -6.5, CYP2C9 inhib 57, CYP2C19 inhib 79
COc1ccc(S(=O)(=O)N2CCOCC2)c(Cl)c1Cl	CYP2C9 act 4, CYP2C19 inhib 70
Cc1nn(C(C)(C)C)c(OC(=O)c2ccc(Br)o2)c1Sc1ccccc1	CYP2C19 inhib 74
O=C(NC1CCCCC1)C1CCCN1S(=O)(=O)c1cccc2nsnc12 (configuration not stated)	CYP2C9 inhib 54
CCOC(=O)c1nnn(-c2ccc(OC)cc2)c1N	none (no result: CYP2C9 act, CYP2C19 activ, CYP2C9 inhib, CYP2C19 inhib)
Cc1ccc(CNC(=O)c2cccc(OCc3c(C)noc3C)c2)cc1	CYP2C19 inhib 57.5
Cc1ccccc1CSc1nccn1-c1ccccc1	CYP2C9 inhib 57, CYP2C19 inhib 82
CNC(=O)CSc1nnc(-c2ccco2)n1-c1ccccc1OC	none
CCOc1ccc(-n2c(SCc3nc(-c4cccs4)no3)nnc2-c2ccncc2)cc1	CYP2C9 inhib 94.2, CYP2C19 inhib 91.8
O=C(NCCN1CCN(c2ccccc2)CC1)c1ccc(NC(=O)C2CCCO2)cc1 (configuration not stated)	CYP2C19 inhib 52
COc1ccc(-c2cc(=O)c3ccccc3s2)cc1	CYP2C9 inhib 64.5
Cc1ccc(CN2CCN(CC3CC4C=CC3C4)CC2)cc1 (configuration not stated)	none (no result: Cav3 T inh)
CC(C)OC(=O)CSc1nnc(-c2ccncc2)n1N	CYP2C9 inhib 56, CYP2C19 inhib 86
CCC(=O)Nc1nc2nc(C)cc(=O)n2[nH]1	none (no result: Cav3 T inh)
CCOc1ccc(NC(=O)C2CCCCN2S(=O)(=O)c2ccccc2)cc1 (configuration not stated)	CYP2C19 inhib 75
COc1ccc(N2CCN(C(=S)Nc3cc(C)ccc3C)CC2)cc1	none
COc1ccc(F)cc1S(=O)(=O)N1CCN(Cc2ccc3c(c2)OCO3)CC1	CYP2C19 inhib 55.7 (no result: Cav3 T inh)
CC(c1nnnn1C(C)(C)C)N(Cc1cccnc1)Cc1ccccc1Cl (configuration not stated)	CYP2C9 inhib 57.3, CYP2C19 inhib 98.9
CS(=O)(=O)N1CCC(C(=O)Nc2cccc(C(F)(F)F)c2)CC1	none
Cc1cccc(OCc2nc(C#N)c(NCc3ccc4c(c3)OCO4)o2)c1	Cav3 T inh -6.8, CYP2C9 inhib 97, CYP2C19 inhib 99
C=CCn1c(SCC(=O)NCc2ccc3c(c2)OCO3)nc2scc(-c3ccccc3)c2c1=O	CYP2C9 inhib 54
CCC1(c2ccccc2)NC(=O)N(CC(=O)Nc2ccc3c(c2)OCO3)C1=O (configuration not stated)	none
Cc1c(NC(=O)c2cc3ccccc3oc2=O)c(=O)n(-c2ccccc2)n1C	none
